Most compounds without a hit are left out; they make up all but 3.3% or so of the library.
AmpC inh detg = blocks E. coli AmpC beta-lactamase in detergent assay. AmpC hydrolysis of nitrocefin, absorbance 480 nm, 0.01% Triton. Potency, µM (titrated, usually from 114 µM), for inactives: at the top dose activity change, negative = inhibition, actives largely listed as inhibitors. actives 0.041% (n = 370,000);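 also: 0% = no-compound wells and -100% = no-enzyme wells; nearly all actives have a fitted effect of over 25% in size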
Target sequence (P00811 whole entry, looked up): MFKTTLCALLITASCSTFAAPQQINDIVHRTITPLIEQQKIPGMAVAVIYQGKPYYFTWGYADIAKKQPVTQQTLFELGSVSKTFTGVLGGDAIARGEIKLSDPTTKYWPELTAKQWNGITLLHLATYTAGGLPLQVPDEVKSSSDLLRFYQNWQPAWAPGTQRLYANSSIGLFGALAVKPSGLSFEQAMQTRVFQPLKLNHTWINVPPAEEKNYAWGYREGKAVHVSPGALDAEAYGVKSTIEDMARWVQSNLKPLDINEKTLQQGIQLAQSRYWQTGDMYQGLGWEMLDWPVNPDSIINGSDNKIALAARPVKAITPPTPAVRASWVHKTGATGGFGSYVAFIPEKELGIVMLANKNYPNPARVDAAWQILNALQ
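AmpC (5.3 nM in the dispensed reagent) in 20 mM phosphate pH 7.0 with 0.01% (detergent screen) or 0.0001% Triton X-100 was preincubated with compounds for 15 min at room temperature. Nitrocefin was then added from an 800 uM solution, and hydrolysis was followed at 480 nm.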
AmpC inh no detg = AmpC beta-lactamase inhibition without detergent; P00811; AmpC nitrocefin hydrolysis, absorbance 480 nm, 0.0001% Triton; Potency, µM (series often up to 57.1 µM), for the others: top-dose activity change, negative = inhibition, hits mostly inhibitors; actives 0.52% (n = 330,000);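 also: plate controls were no compound for no effect and no enzyme for full effect; nearly all actives have a fitted effect of over 20% in size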
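20 mM phosphate pH 7.0 + 0.01% (detergent screen) or 0.0001% Triton X-100; 5.3 nM AmpC reagent; cpd preinc 15 min RT; nitrocefin (800 uM stock) to start; A480 q20 s × 4 min; Activity was normalised to no-enzyme and no-compound control wells.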
Sm TGR block = inhibitors of Schistosoma mansoni thioredoxin glutathione reductase. Q962Y6. purified TGR, DTNB reduction, TNB absorbance 405 nm. Potency, µM (doses to about 114 µM), for the others: at the highest dose activity change, negative = inhibition, usual class: inhibitors. actives 3% (n = 360,000); also: nearly all actives have a fitted effect of over 60% in size
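Kinetic colorimetric format: TGR-catalysed, NADPH-driven DTNB reduction monitored via TNB absorbance. Enzyme dispensed at 20 nM; compound exposure 15 min at room temperature before reaction start.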
Numbers without * were called inactive; u = inconclusive; x = no result given; [ ] = remark or other dose. Calls follow the shape of the dose curve; as a rule, active = well fitted curve in the direction sought with a large enough effect; inconclusive = small, poorly fitted or top-dose-only effect, or another doubt; inactive = no such curve, though single readings can be large; an effect the other way counts as inactive or inconclusive. Unless noted, % is scaled to controls: 0 for no effect and ±100 for the full control effect; potency is read from the fitted curve at half-maximal effect.

SMILES	AmpC inh detg	AmpC inh no detg	Sm TGR block
CS(=O)(=O)N1CCN(c2ccccc2NC(=S)NC(=O)c2cccs2)CC1	-2%	-16%	u
CC(Sc1nn(-c2ccccc2)c(=S)s1)C(=O)NCC1CCCO1 (stereo unspecified)	-11%	57%	-1%
COc1ccc(CN2CCN(C(=O)c3cc(-c4cccnc4)nc4ccc(Cl)cc34)CC2)c(OC)c1OC	-7%	200%	1%
Cc1cnc(NC(=O)/C=C/c2ccc(Br)o2)s1	1%	-8%	-1%
CC1CC[C@@]2(OC1)O[C@H]1CC3[C@@H]4C[C@@H](O)[C@@]5(O)C[C@@H](O)[C@H](O)C[C@]5(C)[C@H]4CC[C@]3(C)[C@H]1[C@@H]2C (stereo partly specified)	-6%	-5%	7%
O=C(C[n+]1ccncc1)c1ccccc1	u	3%	35µM*
COc1ccc(CC(=O)Nc2ccc(-c3cn4ccccc4n3)cc2)cc1	-10%	-12%	20%
COc1cccc(C(=O)NC2CC(=O)N(c3ccc4c(c3)OCCO4)C2)c1OC (stereo unspecified)	2%	x	8%
C=CCNC1=C(Cl)C(=O)N(c2cccc(Cl)c2Cl)C1=O	5%	-33%	-24%
CCOc1ccc(NS(=O)(=O)c2ccc(NC(=O)N3CCCC3)cc2)cc1	-8%	x	-2%
COc1ccc(CCN=C(N)Nc2nc(C)cc(C)n2)cc1	2%	-9%	8%
CC1=C(C(=O)O)N2C(=O)C(NC(=O)c3nn(C)cc3Cl)C2SC1 (stereo unspecified)	u	-12%	-18%
O=[N+]([O-])c1ccc(C2Oc3ccccc3C3CC(c4ccccc4)=NN32)s1 (stereo unspecified)	6%	-50%	40µM*
O=C(NCC1(c2ccccc2)CCCC1)C(=O)NCC1(c2ccccc2)CCCC1	u	-9%	40µM*
O=C(CCCSc1ccccc1)Nc1nc(-c2ccco2)c(-c2ccco2)s1	-5%	28µM*	u
COc1ccc(N=C2NC(=O)/C(=C\C=C\c3ccccc3)S2)cc1	11%	-13%	6%
CCC(C(=O)NCC1CCCO1)n1nc(C)c2sc3ccccc3c2c1=O (stereo unspecified)	3%	70%	u
S=C(NCc1cccnc1)Nc1cccc2ccccc12	2%	-27%	32µM*
CCCCOc1ccc(/C=C/C2=CC(C)(C)NC(=S)N2)cc1OCC	6%	-28%	u
CCn1c(SCC(=O)c2ccc3c(c2)OCCO3)nnc1-c1ccco1	u	1%	22µM*
Cc1ccc(CNC(=O)CN2C(=O)COc3ccc(S(=O)(=O)N4CCC(C)CC4)cc32)o1	2%	-25%	-1%
COc1cccc(-c2nn(C)c3sc(C(=O)NCc4ccc(OC)cc4OC)cc23)c1	4%	x	10%
COc1ccc(C(=O)NCCS(=O)(=O)NCc2ccco2)cc1	u	-7%	45µM*
CCOc1ccccc1CN1CCN(Cc2ccc3cc(F)ccc3n2)CC1CCO (stereo unspecified)	u	88%	35µM*
Cc1ccccc1Cc1c(C)nc2c(C(=O)NCc3ccco3)cnn2c1C	-4%	19%	22µM*
SMILES	AmpC inh detg	AmpC inh no detg	Sm TGR block
CSc1ccccc1NC(=O)CN(C)C(=O)C1CC(=O)N(C(C)c2ccccc2)C1 (stereo unspecified)	-5%	20%	-10%
Cc1ccc(-n2nc(C)c3c2OC(N)=C(C#N)C3c2ccc(C)o2)cc1 (stereo unspecified)	-9%	-24%	22µM*
CN(c1ccccc1)S(=O)(=O)c1cccc(NC(=O)C2CC(=O)N(Cc3ccccc3)C2)c1 (stereo unspecified)	-7%	27%	-3%
O=C(/C=C/c1ccco1)NC(=S)Nc1ccccc1	u	-47%	u
COc1ccc2c(=O)c3c(=O)n(Cc4ccco4)c(-c4ccco4)nc3oc2c1	1%	-16%	40µM*
S=C(NCc1ccccc1)NCc1ccccc1	3%	-32%	10%
O=C(Oc1ccc(Cl)c2cccnc12)c1cccnc1	-11%	-25%	40µM*
O=C1CN(C(=O)COC(=O)CCS(=O)(=O)c2ccccc2)c2ccccc2N1	1%	-6%	-8%
CC(C)N1CCN(Cc2cnc(N3CCCC3)s2)CC1CCO (stereo unspecified)	5%	-15%	11%
Cc1cccn2c(=O)c3cc(C(=O)NC4CCCCC4)c(=N)n(Cc4ccccc4)c3nc12	1%	-56%	2.8µM*
CC(C)OC(=O)c1ccc(NC(=S)NC(=O)c2cncc(Br)c2)cc1	-8%	-30%	15%
O=C(CSc1nnc2ccc(-c3ccccn3)nn12)Nc1ccc(F)cc1F	-17%	-4%	-4%
CCCS(=O)(=O)N1CCCC(C(=O)NCCc2cccc(C)c2)C1 (stereo unspecified)	1%	-2%	2%
CCc1cccc(NC(=O)Nc2cccs2)c1	-3%	16µM*	0%
Cc1ccc(NC(=O)COC(=O)C(NS(=O)(=O)c2ccc(Cl)cc2)C(C)O)c(Br)c1 (stereo unspecified)	u	29%	-16%
COc1ccc(N(C(=O)c2ccco2)C(C(=O)NC2CCCC2)c2ccc(N3CCOCC3)cc2)c(OC)c1 (stereo unspecified)	-2%	83%	3%
Cc1oc(-c2ccc(Cl)cc2)nc1CS(=O)CC(=O)NC1CCCCC1 (stereo unspecified)	-1%	15%	11µM*
Cc1ccc(S(=O)(=O)c2nc(-c3cccs3)oc2SC(C)C)cc1	7%	x	-3%
O=C(CN1CSCC1=O)N1CCN(S(=O)(=O)c2ccc(Cl)cc2)CC1	-15%	-6%	-7%
COc1ccc(OCC(=O)Nc2cccc3ncccc23)cc1	-17%	-18%	1%
CN(C)C(CNC(=O)c1ccc(S(=O)(=O)Nc2ccccc2F)cc1)c1ccccc1 (stereo unspecified)	-12%	-8%	6%
COCCNC(=O)CS(=O)Cc1nc(-c2ccccc2C)oc1C (stereo unspecified)	-7%	-12%	40µM*
Cn1c2ccccc2c(=O)c2c(=O)n(Cc3ccco3)c(-c3ccc(F)cc3)nc21	2%	-19%	40µM*
CC(=O)O[C@@H]1[C@H]2[C@@H](C[C@@H](C)[C@@H]3C=CC(=O)[C@@]13C)OC(=O)[C@@H]2C	1%	-22%	0%
CC(C)C(=O)N1CCC2(CC1)Oc1ccc(Cl)cc1C(=O)C21CC(c2cccnc2)=NO1 (stereo unspecified)	-8%	219%	-2%
SMILES	AmpC inh detg	AmpC inh no detg	Sm TGR block
O=C(CN1C(=O)COc2ccc(S(=O)(=O)N3CCCCCC3)cc21)N1CCN(c2ccccc2)CC1	-3%	x	1%
Cc1ccc(NC(=O)c2cc(-c3cc(C)c(C)cc3O)n[nH]2)cc1C	3%	-21%	3%
Oc1c(Br)c(Br)c(Br)c(Br)c1Br	2%	-51%	3.5µM*
COc1ccc(-c2cc(C(=O)Nc3cccc(S(=O)(=O)NCc4ccco4)c3)c3ccccc3n2)cc1OC	-4%	2µM*	u
NS(=O)(=O)c1ccc(N/N=C/c2ccc(C(=O)O)cc2)c([N+](=O)[O-])c1	-9%	-20%	-1%
O=[N+]([O-])/C(=C\Nc1ccccc1Cl)S(=O)(=O)c1ccccc1	2%	-20%	40µM*
O=C(O)c1ccc2c(c1)C(=O)N(c1cc([N+](=O)[O-])ccn1)C2=O	-8%	-15%	4%
O=c1c2cc(N3CCOCC3)ccc2[nH]c(=S)n1Cc1cccc(Cl)c1	-7%	-2%	11%
CCc1cccc(C)c1NS(=O)(=O)c1ccc(-n2cccn2)cc1	-3%	x	0%
Cc1ccc([C@@H]2[C@@H]3C(=O)N(c4ccccc4)C(=O)[C@@H]3[C@]3(C)C(=O)N(Cc4ccccc4)CC(=O)N23)o1	u	99%	-18%
CCOC(=O)CSc1ncc(OC)c(=O)[nH]1	3%	u	-6%
CN(Cc1nccs1)C(=O)C1CCC(=O)N(CCc2ccc(Cl)cc2)C1 (stereo unspecified)	0%	24%	1%
